# Many of the other results were omitted from the sample, so the strongest signals are more common in it than they were.
# B1: SP15308C-bot-338-23-338 (Bacteroides ovatus) (protein)
# chain: DEWTDEQFKQLISFKTQPGGWGVTDVHVRYANSAKYTYNLPVLVSGSTDNTDDRLVSFSLRDDTLDILNFEKFGNRPELYFRELPQKYYSFPKELTIPAGQSHALLPIEFSLDGLDDSQKWALPLKVCEDANGTYAVNPRKYYRTAVLRPILFNEFSGRFSGSSLLGTMAGESDIKFSSTEIKLNVVTDSIVFFYAGQRTEDYEDRINYKVFLQFTGDKVDSKKDLYKMKIWAENEKLKFNSYSTPTYKVSSEMDATKTYLKHTYIVISDIDFDFVDYTSVPNYEIEYNMKGGLSVSRDLDTRKPDEDQGSDSKWW
# Tests used:
# Test in all cases: glycan array binding signal (z-score within array); higher = stronger binding
# Settings in all cases: glycan notation: IUPAC condensed, linker removed
# [1] = biological target: GlcNAc(b1-2)[GlcNAc(b1-4)]Man(a1-3)[GlcNAc(b1-2)Man(a1-6)]Man(b1-4)GlcNAc(b1-4)GlcNAc
# How it was run: (§1)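 From the Consortium for Functional Glycomics database, 3228 arrays were curated, keeping only those whose protein sequence was available. Binding is given as a within-array Z-score averaged across arrays sharing a protein sequence and across linkers. Negative Z-scores can be read as non-binding.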
# [2] = biological target: GlcNAc(b1-2)[GlcNAc(b1-4)]Man(a1-3)[GlcNAc(b1-4)][GlcNAc(b1-2)[GlcNAc(b1-6)]Man(a1-6)]Man(b1-4)GlcNAc(b1-4)[Fuc(a1-6)]GlcNAc
# How it was run: as §1
# GlcNAc(b1-3)Gal = biological target: GlcNAc(b1-3)Gal
# How it was run: as §1
# [3] = biological target: GlcNAc(b1-3)Gal(b1-4)GlcNAc(b1-2)[GlcNAc(b1-3)Gal(b1-4)GlcNAc(b1-6)]Man(a1-6)[GlcNAc(b1-3)Gal(b1-4)GlcNAc(b1-2)Man(a1-3)]Man(b1-4)GlcNAc(b1-4)GlcNAc
# How it was run: as §1
# [4] = biological target: GlcNAc(b1-3)Gal(b1-4)GlcNAc(b1-3)Gal(b1-4)GlcNAc(b1-2)Man(a1-3)[GlcNAc(b1-3)Gal(b1-4)GlcNAc(b1-3)Gal(b1-4)GlcNAc(b1-2)Man(a1-6)]Man(b1-4)GlcNAc(b1-4)GlcNAc
# How it was run: as §1
# [5] = biological target: GlcNAc(b1-4)Gal(b1-4)GlcNAc
# How it was run: as §1
# [6] = biological target: GlcNAc(b1-4)GlcNAc(b1-4)GlcNAc
# How it was run: as §1
# [7] = biological target: GlcNAc(b1-6)Gal(b1-4)GlcNAc
# How it was run: as §1
# Man(a1-2)Man(a1-3)Man = biological target: Man(a1-2)Man(a1-3)Man
# How it was run: as §1
# [8] = biological target: Man(a1-2)Man(a1-6)[Man(a1-3)]Man(a1-6)[Man(a1-2)Man(a1-2)Man(a1-3)]Man
# How it was run: as §1
# [9] = biological target: Man(a1-3)[Man(a1-6)]Man(a1-6)[Man(a1-3)]Man
# How it was run: as §1
# MurNAc(b1-4)GlcNAc = biological target: MurNAc(b1-4)GlcNAc
# How it was run: as §1
# [10] = biological target: Neu5Ac(a2-3)Gal(b1-4)GlcNAc(b1-2)[Neu5Ac(a2-3)Gal(b1-4)GlcNAc(b1-4)]Man(a1-3)[GlcNAc(b1-4)][Neu5Ac(a2-3)Gal(b1-4)GlcNAc(b1-4)Man(a1-6)]Man(b1-4)GlcNAc(b1-4)GlcNAc
# How it was run: as §1
# [11] = biological target: Neu5Ac(a2-3)Gal(b1-4)GlcNAc(b1-2)[Neu5Ac(a2-3)Gal(b1-4)GlcNAc(b1-6)]Man(a1-6)[Neu5Ac(a2-3)Gal(b1-4)GlcNAc(b1-2)Man(a1-3)]Man(b1-4)GlcNAc(b1-4)GlcNAc
# How it was run: as §1
# [12] = biological target: Neu5Ac(a2-3)Gal(b1-4)GlcNAc(b1-3)Gal(b1-4)GlcNAc(b1-3)Gal(b1-4)GlcNAc(b1-2)Man(a1-3)[Neu5Ac(a2-3)Gal(b1-4)GlcNAc(b1-3)Gal(b1-4)GlcNAc(b1-3)Gal(b1-4)GlcNAc(b1-2)Man(a1-6)]GalNAc
# How it was run: as §1
# [13] = biological target: Neu5Ac(a2-3)Gal(b1-4)GlcNAc(b1-3)[Neu5Ac(a2-3)Gal(b1-4)GlcNAc(b1-6)]GalNAc
# How it was run: as §1
# [14] = biological target: Neu5Ac(a2-3)Gal(b1-4)[Fuc(a1-3)]GlcNAc(b1-3)Gal(b1-4)[Fuc(a1-3)]GlcNAc(b1-3)Gal(b1-4)[Fuc(a1-3)]GlcNAc
# How it was run: as §1
# [15] = biological target: Neu5Ac(a2-3)Gal(b1-4)[Fuc(a1-3)]GlcNAc(b1-3)GalNAc
# How it was run: as §1
# [16] = biological target: Neu5Ac(a2-3)[GalNAc(b1-4)]Gal(b1-4)GlcNAc
# How it was run: as §1
# [17] = biological target: Neu5Ac(a2-6)Gal(b1-4)GlcNAc(b1-2)Man(a1-6)[GlcNAc(b1-2)Man(a1-3)]Man(b1-4)GlcNAc(b1-4)GlcNAc
# How it was run: as §1
# [18] = biological target: Neu5Ac(a2-6)Gal(b1-4)GlcNAc(b1-3)Gal(b1-4)GlcNAc(b1-3)Gal(b1-4)GlcNAc(b1-2)Man(a1-3)[Neu5Ac(a2-6)Gal(b1-4)GlcNAc(b1-3)Gal(b1-4)GlcNAc(b1-3)Gal(b1-4)GlcNAc(b1-2)Man(a1-6)]GalNAc
# How it was run: as §1
# [19] = biological target: Neu5Ac(a2-6)Gal(b1-4)GlcNAc(b1-3)Gal(b1-4)[Fuc(a1-3)]GlcNAc(b1-3)Gal(b1-4)[Fuc(a1-3)]GlcNAc
# How it was run: as §1
# [20] = biological target: Neu5Ac(a2-8)Neu5Ac(a2-3)Gal(b1-4)Glc
# How it was run: as §1
# [21] = biological target: Neu5Gc(a2-3)Gal(b1-3)[Fuc(a1-4)]GlcNAc
# How it was run: as §1
# [22] = biological target: Neu5Gc(b2-6)Gal(b1-4)GlcNAc
# How it was run: as §1
binder,measurement,setting,value
B1,glycan array binding signal (z-score),[1],-0.931
same,glycan array binding signal (z-score),[2],-0.818
same,glycan array binding signal (z-score),GlcNAc(b1-3)Gal,-0.756
same,glycan array binding signal (z-score),[3],0.124
same,glycan array binding signal (z-score),[4],2.87
same,glycan array binding signal (z-score),[5],-0.205
same,glycan array binding signal (z-score),[6],-0.098
same,glycan array binding signal (z-score),[7],-0.182
same,glycan array binding signal (z-score),Man(a1-2)Man(a1-3)Man,0.722
same,glycan array binding signal (z-score),[8],-0.109
same,glycan array binding signal (z-score),[9],0.294
same,glycan array binding signal (z-score),MurNAc(b1-4)GlcNAc,-0.64
same,glycan array binding signal (z-score),[10],-0.025
same,glycan array binding signal (z-score),[11],0.382
same,glycan array binding signal (z-score),[12],0.621
same,glycan array binding signal (z-score),[13],-0.252
same,glycan array binding signal (z-score),[14],-0.739
same,glycan array binding signal (z-score),[15],3.23
same,glycan array binding signal (z-score),[16],-0.753
same,glycan array binding signal (z-score),[17],-0.62
same,glycan array binding signal (z-score),[18],2.46
same,glycan array binding signal (z-score),[19],-0.639
same,glycan array binding signal (z-score),[20],-0.032
same,glycan array binding signal (z-score),[21],0.492
same,glycan array binding signal (z-score),[22],0.812

# — the supplement of paper PMC8728848
